Test results published in PubChem BioAssay AID720555 (National Center for Advancing Translational Sciences (NCATS), 2013).
Several values for one entry are separate records, joined by “and”; a condition that tells them apart may be missing. Equal entries are not always repeated. Inconclusive results are not listed. Values without a mark were called inactive. Activity calls are given as the source filed them. Calls come from the whole dose curve; as a rule, active = well fitted inhibition curve with a large enough effect; inconclusive = small, poorly fitted or top-dose-only effect; inactive = no such curve, though single readings can be large or run the other way.

molecular target: RecQ-like DNA helicase BLM (Homo sapiens) (UniProt P54132); assay: qHTS for Inhibitors of Bloom's syndrome helicase (BLM): Helicase DNA unwinding fluorescent orthogonal confirmatory assay for SAR; settings: fluorescence, orthogonal confirmation; series mostly up to 55.6 µM; activity change, negative = inhibition: at the top concentration
Sequence (P54132 whole entry, looked up): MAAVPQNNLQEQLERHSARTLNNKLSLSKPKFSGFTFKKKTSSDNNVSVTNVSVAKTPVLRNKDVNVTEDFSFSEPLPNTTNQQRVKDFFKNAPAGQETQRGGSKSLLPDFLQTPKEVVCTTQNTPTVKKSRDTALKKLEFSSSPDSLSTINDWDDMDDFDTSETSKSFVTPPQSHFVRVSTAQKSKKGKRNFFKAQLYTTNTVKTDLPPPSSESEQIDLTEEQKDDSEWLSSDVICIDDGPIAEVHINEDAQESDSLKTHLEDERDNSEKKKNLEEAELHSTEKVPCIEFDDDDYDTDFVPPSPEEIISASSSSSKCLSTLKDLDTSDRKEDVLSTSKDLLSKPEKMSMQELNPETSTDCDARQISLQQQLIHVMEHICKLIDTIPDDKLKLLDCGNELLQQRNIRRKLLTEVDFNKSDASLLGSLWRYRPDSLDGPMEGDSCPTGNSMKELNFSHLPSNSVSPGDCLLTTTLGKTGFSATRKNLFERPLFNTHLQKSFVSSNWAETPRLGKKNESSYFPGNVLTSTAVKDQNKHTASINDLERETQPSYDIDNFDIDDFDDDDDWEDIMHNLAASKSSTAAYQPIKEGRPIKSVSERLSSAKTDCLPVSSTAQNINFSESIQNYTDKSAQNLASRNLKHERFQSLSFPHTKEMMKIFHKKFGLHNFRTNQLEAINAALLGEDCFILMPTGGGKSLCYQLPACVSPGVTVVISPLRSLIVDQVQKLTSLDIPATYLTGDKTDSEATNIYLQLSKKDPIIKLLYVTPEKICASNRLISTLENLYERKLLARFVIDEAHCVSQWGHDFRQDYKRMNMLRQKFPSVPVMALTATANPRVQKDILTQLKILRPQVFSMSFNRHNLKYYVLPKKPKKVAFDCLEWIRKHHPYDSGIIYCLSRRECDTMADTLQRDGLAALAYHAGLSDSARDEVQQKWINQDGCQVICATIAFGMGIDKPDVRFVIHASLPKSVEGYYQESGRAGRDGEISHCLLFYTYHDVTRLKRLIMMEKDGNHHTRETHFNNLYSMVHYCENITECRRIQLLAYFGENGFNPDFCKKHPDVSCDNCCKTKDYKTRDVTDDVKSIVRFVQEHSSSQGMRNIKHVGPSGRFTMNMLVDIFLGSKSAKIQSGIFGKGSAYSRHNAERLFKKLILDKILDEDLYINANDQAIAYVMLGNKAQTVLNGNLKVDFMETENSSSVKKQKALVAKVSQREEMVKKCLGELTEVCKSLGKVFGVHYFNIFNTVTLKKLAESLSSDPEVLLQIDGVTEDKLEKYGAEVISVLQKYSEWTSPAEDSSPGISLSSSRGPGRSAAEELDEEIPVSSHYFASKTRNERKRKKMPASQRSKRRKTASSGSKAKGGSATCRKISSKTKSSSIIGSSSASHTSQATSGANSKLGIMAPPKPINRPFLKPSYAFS
Outline: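 Purified BLM unwound a fluorescently labelled DNA substrate at room temperature in pH 7.5 Tris buffer with 2mM ATP and 2mM MgCl2. Products were resolved on native 15% gels. Loss of single-stranded product band, normalised to no-inhibitor and no-enzyme controls, indicates inhibition.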

Row | SMILES | Potency | activity change, negative = inhibition
1 | O=C(Nc1ccc(F)c(C(F)(F)F)c1)Nc1cccc(-c2ccncc2)n1 | 4.47 µM (active) | 
2 | O=C(Nc1ccc2ccccc2c1)Nc1nnc(Br)s1 |  | -13.7%
3 | O=C(Nc1ccc(-c2nc3ccccc3[nH]2)cc1)Nc1ccc2c(c1)OCCO2 |  | -0.67%
4 | Cc1cc(NC(=O)Nc2nnc(-c3ccncc3)s2)ccc1-c1cn[nH]c1 | 11.2 µM (active) | 
5 | O=C(Nc1ccc(Cl)c(Cl)c1)Nc1ncc(-c2ccncc2)s1 |  | -22.2% [at 53.6 µM]
6 | O=C(Nc1ccc(Cl)c([N+](=O)[O-])c1)Nc1nnc(-c2ccncc2)s1 | 1 µM (active) | 
7 | O=C(Nc1ccc(Cl)nc1)Nc1nnc(-c2ccncc2)s1 | 6.31 µM (active) | 
8 | O=C(Nc1ccc2c(c1)OCCO2)Nc1nnc(-c2ccncc2)s1 |  | 8.77%
9 | Cc1cc(NC(=O)Nc2nnc(-c3ccncc3)s2)ccc1Br | 12.6 µM (active) | 
10 | O=C(Nc1ccc(Br)c(Br)c1)Nc1nnc(-c2ccncc2)s1 | 5.01 µM (active) | 
11 | COc1ccccc1CNC(=O)Nc1nnc(-c2ccncc2)s1 |  | 0.3%
12 | O=C(Nc1ccc(F)c(C(F)(F)F)c1)Nc1nnc(C2CCCCC2)s1 |  | 5.75%
13 | O=C(Nc1ccc2ccccc2c1)Nc1nnc(-c2ccccc2Cl)s1 |  | -10.2%
14 | Cc1cc(NC(=O)Nc2nnc(-c3cccnc3)s2)ccc1Cl | 7.94 µM (active) and 3.98 µM (active) | 
15 | O=C(Nc1ccc(F)c(C(F)(F)F)c1)Nc1nnc(-c2cccnc2)s1 | 3.55 µM (active) | 
16 | N/C(=N\c1nnc(-c2ccncc2)s1)Nc1ccc(F)c(C(F)(F)F)c1 | 35.5 µM (active) | 
17 | O=C(Nc1ccc2ccccc2c1)Nc1nnc(-c2cccnc2)s1 | 10 µM (active) | 
18 | O=C(Nc1ccc(-c2cn[nH]c2)c(C(F)(F)F)c1)Nc1nnc(-c2ccncc2)s1 | 15.8 µM (active) | 
19 | Cc1cc(NC(=O)Nc2nnc(C3CCCCC3)s2)ccc1Br |  | -10.8%
20 | O=C(Nc1ccc2ccccc2c1)Nc1nnc(C2CCCCC2)s1 |  | 10.8%
21 | O=C(Nc1ccc(Cl)c(Cl)c1)Nc1nc(-c2ccncc2)cs1 | 28.2 µM (active) | 
22 | O=C(Nc1ccc(Cl)c([N+](=O)[O-])c1)Nc1nnc(-c2ccc(F)cc2)s1 | 2.24 µM (active) | 
23 | O=C(Nc1ccc(Cl)c(Cl)c1)N1CCN(c2ccncc2)CC1 |  | 6% [at 53.6 µM]
24 | O=C(Nc1ccc2sccc2c1)Nc1nnc(-c2cccnc2)s1 | 10 µM (active) | 
25 | CN1CCN(c2nnc(NC(=O)Nc3ccc(Cl)c(Cl)c3)s2)CC1 |  | 8.47%
26 | N#Cc1cc(NC(=O)Nc2cccc(-c3ccncc3)n2)ccc1Cl | 0.631 µM (active) | 
27 | O=C(Nc1ccc(Br)c(Br)c1)Nc1cccc(-c2ccncc2)n1 | 0.891 µM (active) | 
28 | N#CN/C(=N\c1nnc(-c2ccncc2)s1)Nc1ccc(F)c(C(F)(F)F)c1 | 3.16 µM (active) | 
29 | Cc1cc(NC(=O)Nc2nnc(-c3cccnc3)s2)ccc1F | 25.1 µM (active) | 
